Reference: PubChem BioAssay (NCI)
Compounds without any hit were thinned out: in the full panel of roughly 79,000, 15% have a hit. A number with no mark means an inactive call. Activity calls are given as the source filed them. Rule as the data show it: active = growth inhibition above about 70%; inactive = the rest.

Legend:
[1] = NCI Yeast Anticancer Drug Screen. Data for the rad50 strain (AID 155);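 also: 0% = growth of vehicle-only cultures of the same strain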; details: S. cerevisiae rad50 strain growth inhibition, active compounds read high
Procedure, shortened: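 Relative growth inhibition (compound vs vehicle) was measured in yeast with a defined repair-gene alteration.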

[2] = NCI Yeast Anticancer Drug Screen. Data for the mec2-1 strain (AID 157); details: S. cerevisiae mec2-1 strain, active compounds read high
Procedure, shortened: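 Readout is yeast growth inhibition, normalised to vehicle-treated controls, in the mec2-1 strain exposed to compound.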

[3] = NCI Yeast Anticancer Drug Screen. Data for the sgs1 mgt1 strain (AID 161);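 also: 0% = growth of cultures given vehicle only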; details: S. cerevisiae sgs1 mgt1 strain, active compounds read high
Procedure, shortened: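 Compounds are added to genetically altered yeast, and growth is compared with cultures given vehicle alone to give percent inhibition.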

[4] = NCI Yeast Anticancer Drug Screen. Data for the cln2 rad14 strain (AID 165);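 also: 0% = growth equal to vehicle treated cultures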; details: S. cerevisiae cln2 rad14 strain, active compounds read high
Procedure, shortened: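 Relative to vehicle controls, growth inhibition of compound-treated cln2 rad14 yeast was recorded.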

[5] = NCI Yeast Anticancer Drug Screen. Data for the bub3 strain (AID 167); details: S. cerevisiae bub3 mutant strain, active compounds read high
Procedure, shortened: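 Screening used yeast with an engineered genetic alteration affecting cell cycle control. Compound-exposed cultures were compared with vehicle cultures, and reduced growth was taken as inhibition.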

[6] = NCI Yeast Anticancer Drug Screen. Data for the mlh1 rad18 strain (AID 175); details: S. cerevisiae mlh1 rad18 strain growth inhibition, active compounds read high
Procedure, shortened: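 Test agents were incubated with a yeast strain of defined genotype (DNA damage repair defect). Inhibition of growth was derived by comparison with vehicle-exposed cultures.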

[7] = at 5.0 µM (retest, dose inferred, filed as 0.5)
[8] = at 50.0 µM (retest, dose inferred, filed as 5.0)

Structure (SMILES)	growth inhibition [1, 7] [%]	growth inhibition [1, 8]	growth inhibition ([1]; at 50.0 µM)	growth inhibition [2, 7] [%]	growth inhibition [2, 8]	growth inhibition ([2]; at 50.0 µM)	growth inhibition [3, 7] [%]	growth inhibition [3, 8]	growth inhibition ([3]; at 50.0 µM)	growth inhibition [4, 7] [%]	growth inhibition [4, 8]	growth inhibition ([4]; at 50.0 µM)	growth inhibition [5, 7] [%]	growth inhibition [5, 8]	growth inhibition ([5]; at 50.0 µM)	growth inhibition [6, 7] [%]	growth inhibition [6, 8]	growth inhibition ([6]; at 50.0 µM)
Cc1c(Cl)cccc1N=NC(=O)NNc1cccc(Cl)c1C	1	96% (active)	85.4% (active)	29	96% (active)	82.1% (active)	-1	97% (active)	74.5% (active)	29	97% (active)	80.5% (active)	-12	97% (active)	83.3% (active)	1	98% (active)	81.5% (active)
CN(C)c1ccc(C(c2cc3c(cc2O)OCO3)N2CCCCC2)cc1 (configuration not stated)	3	86% (active)	99.3% (active)	-4	98% (active)	99.5% (active)	8	88% (active)	99.5% (active)	-1	70% (active)	98.3% (active)	-5	97% (active)	99.3% (active)	-8	97% (active)	99.3% (active)
CCCCCCCCCCCCCCCCCC(=O)OCC(O)COC(=O)CCCCCCCCCCCCCCCCC	-2	-5%	-7.45%	1	-3%	15.6%	-3	-21%	-8.65%	0	-13%	38.4%	4	0%	45.5%	2	-1%	2.55%
O=C(CCN1CCCCC1)/C(=C\c1ccc(Cl)cc1)c1ccccc1	5	95% (active)	99% (active)	7	99% (active)	99.4% (active)	37	100% (active)	99.3% (active)	14	91% (active)	99.1% (active)	20	98% (active)	99% (active)	16	99% (active)	99.2% (active)
O=[N+]([O-])c1ccc(Cl)cc1C=NC12CC3CC(CC(C3)C1)C2	15	16%	80.8% (active)	12	13%	69%	16	23%	22.4%	3	14%	8.55%	4	9%	4.2%	13	15%	54.6%
CCCCc1ccc2nc(C)cc(N/N=C/c3ccc4c(c3)OCO4)c2c1	9	20%	66.7%	1	19%	22%	15	31%	73.5% (active)	-3	2%	15.9%	-4	1%	6.6%	9	35%	29.8%
Oc1c(Br)c(Br)c(O)c(Br)c1Br	12	50%	98.9% (active)	7	33%	99.2% (active)	7	58%	94.5% (active)	5	13%	37.5%	8	42%	97.8% (active)	10	35%	98% (active)
CN(C)c1nc(N(C)C)oc(=[N+](C)C)n1	-2	-13%	9.7%	3	-8%	9.35%	0	-9%	7.8%	3	1%	57.3%	3	15%	-7.45%	1	-13%	30.4%
O=Cc1cc(S(=O)(=O)c2ccc(O)c(C=O)c2)ccc1O	12	22%	98.7% (active)	32	38%	98.7% (active)	17	25%	98.8% (active)	23	25%	97.5% (active)	5	11%	99% (active)	26	22%	98.6% (active)
